NPC1 prom act = activators of NPC1 promoter; Huh7 NPC1 promoter luciferase reporter, 24 h; Potency, µM (top dose mostly 9.22 µM), without a hit: at the top dose activation, actives largely listed as activators; actives 2.4% (n = 320,000); note: % of control where 0% means no effect; nearly all actives have a fitted effect of over 60% in size
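Stably transfected Huh7 (NPC1 promoter→luciferase), 1500 cells/well in Opti-MEM + 10% FBS, 2 h settle, then compound 24 h at 37 °C. Luminescence after 10 min with Amplite reagent.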
SMN2 splice up = SMN2 splice variant enhancement. HEK293 SMN2-luciferase splicing reporter, luminescence, 30-36 h. Potency, µM (series often up to 46.1 µM), for the others: at the top dose activity change, positive = activation, most hits filed as activators. actives 2.8% (n = 210,000). AID 1458; note: % of control where 0% means no effect; nearly all actives have a fitted effect of over 55% in size
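qHTS luciferase splicing reporter: luminescence rises when SMN2 exon 7 is included in transfected HEK293 cells. Compound exposure lasted 30-36 h at 37C, with 4.5 mM final sodium butyrate as control, followed by a ONE-Glo read.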
FLuc modulator = inhibits or activates purified firefly luciferase, miR-21 counter-screen. P08659. purified FLuc, Km substrates, luminescence inhibition. Potency, µM (top dose mostly 57.5 µM), for inactives: top-dose activity change, negative = inhibition, hits mostly inhibitors. actives 6.9% (n = 360,000). AID 588342;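 note: plate controls were vehicle for no effect and reference inhibitor for full effect; nearly all actives have a fitted effect of over 55% in size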
Target sequence (P08659 whole entry, looked up): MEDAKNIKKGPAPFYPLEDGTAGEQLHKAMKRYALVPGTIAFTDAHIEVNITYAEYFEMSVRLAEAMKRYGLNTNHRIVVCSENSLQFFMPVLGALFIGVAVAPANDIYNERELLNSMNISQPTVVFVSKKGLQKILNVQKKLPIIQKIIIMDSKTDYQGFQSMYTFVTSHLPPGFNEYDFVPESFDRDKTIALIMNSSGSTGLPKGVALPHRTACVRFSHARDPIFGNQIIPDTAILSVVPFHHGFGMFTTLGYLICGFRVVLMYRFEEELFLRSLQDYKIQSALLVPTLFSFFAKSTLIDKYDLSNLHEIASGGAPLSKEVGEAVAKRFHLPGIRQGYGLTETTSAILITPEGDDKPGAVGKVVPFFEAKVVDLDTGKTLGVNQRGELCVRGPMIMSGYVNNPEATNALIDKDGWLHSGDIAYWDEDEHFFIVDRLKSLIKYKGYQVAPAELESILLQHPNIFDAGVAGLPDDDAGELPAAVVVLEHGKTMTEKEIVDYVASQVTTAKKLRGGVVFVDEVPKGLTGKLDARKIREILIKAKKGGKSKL
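Biochemical qHTS of compounds, final roughly 60 µM downward over six points, against 10 nM purified firefly luciferase using Km concentrations of substrates (10 uM D-luciferin, 10 uM ATP) in Tris acetate pH 7.5 buffer; luminescence output.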
Luc counter = Kinase-Glo luciferase inhibition (counter-screen); actives 0.28% (n = 200,000); Q27757; Kinase-Glo luciferase, ATP luminescence, 8 min; Potency, µM (doses to about 38.3 µM), for inactives: top-dose activity change, negative = inhibition, most hits filed as inhibitors; AID 1379; note: % is set by controls: 0 for no effect and ±100 for the full control effect; nearly all actives have a fitted effect of over 60% in size
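Inhibition of Kinase-Glo luciferase light generation was assessed at 10 uM ATP in pH 7.2 imidazole buffer, with luminescence measured after eight minutes at ambient temperature.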
ELG1 genotox = induces genotoxicity in HEK293T cells with luciferase-tagged ELG1; HEK293T ELG1-luciferase reporter, luminescence, 16 h; Potency, µM (top dose mostly 46 µM), for inactives: top-dose activity change, positive = activation, hits mostly activators; actives 1.3% (n = 330,000); note: % of control where 0% means no effect; nearly all actives have a fitted effect of over 60% in size
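ELG1-luciferase HEK293T cells, 2,000/well; compound pinned in; 16 hr, 37 °C, 5% CO2; ONE-Glo, 30 min RT; luminescence on CCD imager.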
Rab9 prom act = activators of Rab9 promoter; Huh7 Rab9 promoter-luciferase reporter, luminescence, 24 h; Potency, µM (titrated, usually from 9.22 µM), inactives show top-dose activation, negative = inhibition, usual class: activators; actives 2.8% (n = 320,000); note: % of control where 0% means no effect; nearly all actives have a fitted effect of over 60% in size
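Huh7 cells stably carrying a Rab9 promoter-luciferase reporter, 1500 cells per well in OP-MEM I with 10% FBS, treated with compound 24 hours at 37C. Luciferase activity read by luminescence after 10 minutes with Amplite reagent.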
The depositor's hits bear a star; [ ] = another dose, or the depositor's remark. Only some compounds are listed: those with a hit (about 7.4% of all), similar ones and a draw of the others. Calls come from the whole dose curve; as a rule, active = well fitted curve in the direction sought with a large enough effect; inconclusive = small, poorly fitted or top-dose-only effect, or another doubt; inactive = no such curve, though single readings can be large; an effect the other way counts as inactive or inconclusive. Potency is the fitted concentration of half-maximal effect.

For COc1cccc(CNc2cnc3ccccc3c2)c1O the results were NPC1 prom act 1.6µM*, SMN2 splice up 3.5µM*, FLuc modulator 2.4µM*, Luc counter -4%, ELG1 genotox 12µM* and Rab9 prom act 1.8µM*.
O=c1oc2ccccc2cc1-c1nc(-c2ccccc2)no1 was read as NPC1 prom act 0.45µM*, SMN2 splice up 11µM*, FLuc modulator 0.54µM*, Luc counter -21%, ELG1 genotox inconclusive and Rab9 prom act 1.1µM*.
`Cc1cccc(OCC(=O)O/N=C(\N)c2ccc(Cl)cc2)c1` gave NPC1 prom act -6%, SMN2 splice up -13%, FLuc modulator -18%, Luc counter -2%, ELG1 genotox 1% and Rab9 prom act 3%.
For COc1ccc(NC(=O)C(=O)NCC2(c3ccccc3)CCCC2)c(OC)c1 the results were SMN2 splice up -1% and FLuc modulator -9%.
For Cn1c(=O)cc(OCC(=O)NCCCN2CCN(Cc3ccccc3)CC2)c2ccccc21 the results were NPC1 prom act 0%, SMN2 splice up inconclusive, FLuc modulator 2%, Luc counter 2%, ELG1 genotox 18µM* and Rab9 prom act 0%.
COc1cc(C2Nc3cccc4cccc(c34)N2)ccc1OC(C)=O was read as NPC1 prom act 0%, SMN2 splice up 0%, FLuc modulator 12µM*, Luc counter -2%, ELG1 genotox 4% and Rab9 prom act 15%.
`O=C(CSc1ccc(Cl)cc1)N1N=CCC1c1ccccc1` (stereo not given) gave NPC1 prom act -3%, FLuc modulator -14%, ELG1 genotox 0% and Rab9 prom act 3%.
For Cc1ccccc1CC(=O)Nc1ccc2c(c1)CCC2 the results were NPC1 prom act -1%, FLuc modulator inconclusive, ELG1 genotox 9% and Rab9 prom act 3%.
Cc1nc2ccc(NC(=O)Cc3c(F)cccc3Cl)cc2s1 was read as NPC1 prom act 2.8µM*, FLuc modulator 4.8µM*, ELG1 genotox inconclusive and Rab9 prom act 2.5µM*.
Screening NC(=O)C1CCN(C(=O)COc2ccc3ccccc3c2Br)CC1 returned NPC1 prom act -1%, FLuc modulator -19%, ELG1 genotox -4% and Rab9 prom act 1%.
Screening COc1ccc(C(=O)Nc2nnc(SCc3cc(=O)n4cccc(C)c4n3)s2)cc1 returned FLuc modulator -1%.
For COC(=O)CCSc1nc2sc3c(c2c(=O)n1Cc1ccccc1)CCC(C(C)(C)C)C3 (stereo not given) the results were SMN2 splice up 13% and FLuc modulator 5%.
Screening Cc1ccc(C(=O)NNC(=O)c2ccccc2)cc1S(=O)(=O)N1CCCCC1 returned NPC1 prom act 0%, FLuc modulator 21µM*, ELG1 genotox 3% and Rab9 prom act -5%.
Screening N[C@@H](CNO)C(=O)O returned SMN2 splice up -11%[9.22 µM] and Luc counter -1%[7.66 µM].
For O=C(N/N=C/c1cccc(Oc2ccccc2)c1)c1cccc(O)c1 the results were NPC1 prom act 1%, FLuc modulator 17µM*, ELG1 genotox 15% and Rab9 prom act -3%.
Screening CC(C)CCNC(=O)COc1ccc2c(c1)C(=O)CC(C)(C)O2 returned NPC1 prom act 9%, SMN2 splice up 17%, FLuc modulator -19%, Luc counter -6%, ELG1 genotox inconclusive and Rab9 prom act 23%.
CCc1nnc(NC(=O)c2oc3cc(C)c(C)cc3c2C)s1 was read as NPC1 prom act 16%, SMN2 splice up inconclusive, FLuc modulator -1%, Luc counter 10%, ELG1 genotox 9% and Rab9 prom act 6%.
`CC(=O)c1cccc(NC(=O)CSC(=O)c2ccccc2)c1` gave NPC1 prom act 3%, SMN2 splice up 17%, FLuc modulator 17µM*, Luc counter 0%, ELG1 genotox 1% and Rab9 prom act 11%.
Screening CC(C)c1ccc(/C=C/C(=O)NC2=NCCS2)cc1 returned NPC1 prom act 0.32µM*, SMN2 splice up 1.8µM*, FLuc modulator 1.3µM*, Luc counter 5%, ELG1 genotox inconclusive and Rab9 prom act 0.32µM*.
For Cc1ccc(-c2cc(C(=O)O)c3ccccc3n2)s1 the results were NPC1 prom act 29%, FLuc modulator 2.7µM*, ELG1 genotox inconclusive and Rab9 prom act 23%.
Screening COc1ccccc1C(=O)O/N=C(\N)c1ccc(Cl)cc1 returned NPC1 prom act inconclusive, SMN2 splice up inconclusive, FLuc modulator 21µM*, Luc counter -2%, ELG1 genotox inconclusive and Rab9 prom act 28%.
For COc1ccc(C(=O)COC(=O)C(C(C)C)N2C(=O)C3C4C=CC(C4)C3C2=O)cc1 (stereo not given) the results were NPC1 prom act 1%, SMN2 splice up inconclusive, FLuc modulator 19µM*, Luc counter -5%, ELG1 genotox -3% and Rab9 prom act -2%.
For Cc1csc(NC(=O)c2cc3c(s2)CCCCC3)n1 the results were NPC1 prom act 0.35µM*, SMN2 splice up 1µM*, FLuc modulator 0.13µM*, Luc counter inconclusive, ELG1 genotox 0.21µM* and Rab9 prom act 0.5µM*.
For CCn1c2ccccc2c2c3ncc4cccn4c3ccc21 the results were NPC1 prom act 3.2µM*, FLuc modulator 3µM*, ELG1 genotox 12% and Rab9 prom act inconclusive.
`Cc1cc(N2CCCCC2)nc2ccc(NC(=O)c3cccc(Cl)c3)cc12` gave FLuc modulator -1%.
For Cc1cccc(C2=N/C(=C\c3cccs3)C(=O)O2)c1 the results were NPC1 prom act -1%, SMN2 splice up 1%, FLuc modulator 2.1µM*, Luc counter 1%, ELG1 genotox 3% and Rab9 prom act 2%.
Screening COC(=O)C1(C(=O)OC)CC2=CC(CC2=O)Cc2ccccc2[C@@H]1C[N+](=O)[O-] (stereo not given in full) returned SMN2 splice up 3% and Luc counter 2%.
`CN(C)/C=N/c1sc2c(c1C#N)CCCCC2` gave NPC1 prom act inconclusive, SMN2 splice up inconclusive, FLuc modulator 21µM*, Luc counter 0%, ELG1 genotox inconclusive and Rab9 prom act inconclusive.
For Cc1ccc(C(=O)Nc2ccc3c(c2)OCO3)cc1S(=O)(=O)N1CCCC1 the results were NPC1 prom act inconclusive, SMN2 splice up 24%, FLuc modulator 12µM*, Luc counter 0%, ELG1 genotox -5% and Rab9 prom act inconclusive.

Screening data as filed in PubChem BioAssay.
